According to ChEMBL document CHEMBL3988442, “University of Dundee, Small-Polar-MMV Screening Library” (2021):
For some assays here: Entries with a potency or affinity are not part of this list.

Experiments:
Parameters in all cases: scale not given: direction of the effect not stated beside the values
[1] = target: Protein translocase subunit SecA (Escherichia coli (strain K12)) (UniProt P10408); test: Assay to Identify E. coli SecA ATPase Inhibitors; format: functional; details: 30 µM
[2] = target: T1, Ubiquitin-activating enzyme e1, putative (Leishmania donovani (strain BPK282A1)) (UniProt E9BSI1); test: Leishmania donovani Ubiquitin Activating Enzyme (LdE1); format: functional; details: 30 µM
T1 sequence (whole entry): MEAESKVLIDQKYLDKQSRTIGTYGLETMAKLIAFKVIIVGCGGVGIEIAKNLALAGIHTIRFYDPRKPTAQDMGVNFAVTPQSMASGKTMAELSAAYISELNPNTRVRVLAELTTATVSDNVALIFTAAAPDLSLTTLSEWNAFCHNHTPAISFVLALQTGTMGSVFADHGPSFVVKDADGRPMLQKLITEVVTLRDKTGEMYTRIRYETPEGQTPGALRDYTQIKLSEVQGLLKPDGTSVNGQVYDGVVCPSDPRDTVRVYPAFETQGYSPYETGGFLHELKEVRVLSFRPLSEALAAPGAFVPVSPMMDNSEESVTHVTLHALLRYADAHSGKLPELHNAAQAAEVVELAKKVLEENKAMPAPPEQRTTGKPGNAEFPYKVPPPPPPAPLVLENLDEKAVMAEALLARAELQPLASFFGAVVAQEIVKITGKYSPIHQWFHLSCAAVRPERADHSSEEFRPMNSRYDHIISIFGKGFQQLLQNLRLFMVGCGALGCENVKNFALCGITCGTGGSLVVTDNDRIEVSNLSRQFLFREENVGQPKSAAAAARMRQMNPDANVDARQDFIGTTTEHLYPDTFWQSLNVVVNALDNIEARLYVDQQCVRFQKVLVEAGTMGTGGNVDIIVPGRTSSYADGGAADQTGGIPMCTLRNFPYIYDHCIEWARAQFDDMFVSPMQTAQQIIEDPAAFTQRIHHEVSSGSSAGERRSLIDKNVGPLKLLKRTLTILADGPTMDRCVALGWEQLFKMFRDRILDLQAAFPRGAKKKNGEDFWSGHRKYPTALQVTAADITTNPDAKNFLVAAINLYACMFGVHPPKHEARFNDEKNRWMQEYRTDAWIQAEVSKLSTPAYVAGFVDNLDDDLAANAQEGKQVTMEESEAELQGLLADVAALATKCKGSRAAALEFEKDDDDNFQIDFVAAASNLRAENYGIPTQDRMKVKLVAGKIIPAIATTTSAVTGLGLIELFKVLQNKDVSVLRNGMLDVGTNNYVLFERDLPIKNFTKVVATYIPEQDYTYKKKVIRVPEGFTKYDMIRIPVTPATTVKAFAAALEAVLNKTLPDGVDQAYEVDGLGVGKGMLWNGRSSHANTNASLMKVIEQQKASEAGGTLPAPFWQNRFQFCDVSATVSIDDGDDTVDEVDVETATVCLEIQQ

[3] = target: AMP-activated protein kinase, AMPK (Homo sapiens) (UniProt P54646+O43741+P54619+Q9UGJ0+Q9Y478+Q13131+Q9UGI9); test: AMP-dependent Kinase enzyme assay. An in vitro enzyme assay that detects ADP turnover that is directly proportional to AMPK activity. This uses naive AMPK that is activated during the assay with MK-8722; format: functional; details: 30 µM
[4] = target: Sialic acid-binding Ig-like lectin 9 (Homo sapiens) (UniProt Q9Y336); test: Hs-Siglec9 ALPHAscreen SOP 20170721; details: 10 µM
Sequence of Sialic acid-binding Ig-like lectin 9 (Homo sapiens) (Q9Y336 whole entry): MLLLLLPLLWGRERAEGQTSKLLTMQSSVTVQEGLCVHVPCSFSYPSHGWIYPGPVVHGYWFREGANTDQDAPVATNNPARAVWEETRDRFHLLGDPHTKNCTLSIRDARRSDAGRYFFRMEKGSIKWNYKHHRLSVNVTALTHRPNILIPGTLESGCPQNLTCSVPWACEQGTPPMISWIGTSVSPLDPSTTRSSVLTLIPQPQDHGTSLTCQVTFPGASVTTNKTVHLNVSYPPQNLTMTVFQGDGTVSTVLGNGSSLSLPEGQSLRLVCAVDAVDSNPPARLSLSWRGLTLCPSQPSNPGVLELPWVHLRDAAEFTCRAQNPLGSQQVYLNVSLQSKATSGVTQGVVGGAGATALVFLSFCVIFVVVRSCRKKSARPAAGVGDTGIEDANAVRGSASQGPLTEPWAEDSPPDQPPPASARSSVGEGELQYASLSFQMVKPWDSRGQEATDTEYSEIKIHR

Trypanosoma cruzi = test: Trypanosoma cruzi phosphomannomutase and mannose-1-phosphate guanylyltransferase assay; format: functional; details: 10 µM
[5] = target: T2, Arginase-2, mitochondrial (Homo sapiens) (UniProt P78540); test: in vitro enzyme assay to detect the production of urea directly proportional to the activity of Arginase II; format: functional; details: 33.3 µM; note: in the data most compounds retested in dose-response had high values
T2 sequence (whole entry): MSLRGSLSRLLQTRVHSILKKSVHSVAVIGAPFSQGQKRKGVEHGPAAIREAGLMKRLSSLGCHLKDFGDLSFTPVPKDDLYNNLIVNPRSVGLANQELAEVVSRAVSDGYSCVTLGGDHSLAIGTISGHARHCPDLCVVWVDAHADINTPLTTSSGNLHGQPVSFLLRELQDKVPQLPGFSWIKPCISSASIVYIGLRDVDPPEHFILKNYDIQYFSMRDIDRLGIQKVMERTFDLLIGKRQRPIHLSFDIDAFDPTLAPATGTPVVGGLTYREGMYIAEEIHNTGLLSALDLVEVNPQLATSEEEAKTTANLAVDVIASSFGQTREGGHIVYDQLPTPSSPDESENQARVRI

[6] = target: T3, Proteasome subunit beta (Trypanosoma cruzi) (UniProt O96673); test: Trypanosoma cruzi proteasome chymotrypsin-like activity (TcProtChymo) assay.; note: in the data most compounds retested in dose-response had high values; format: functional; details: 9.37 µM
T3 sequence (whole entry): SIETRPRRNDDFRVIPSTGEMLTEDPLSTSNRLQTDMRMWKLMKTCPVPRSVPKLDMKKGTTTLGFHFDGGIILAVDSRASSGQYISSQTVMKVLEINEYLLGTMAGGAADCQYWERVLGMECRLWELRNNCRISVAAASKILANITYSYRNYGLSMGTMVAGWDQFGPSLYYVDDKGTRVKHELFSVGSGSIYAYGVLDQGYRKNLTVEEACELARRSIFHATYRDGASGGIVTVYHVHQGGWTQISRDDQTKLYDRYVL

Homo sapiens = organism: Homo sapiens; test: To identify inhibition of the IFN signalling (Jak-Stat) pathway via expression of an eGFP reporter gene under the control of an IFN-stimulated response element (ISRE) containing MxA promoter.; format: functional; details: 30 µM
[7] = target: T4, Tyrosyl-tRNA synthetase, putative (Trypanosoma cruzi (strain CL Brener)) (UniProt Q4DSP6); test: Trypanosoma cruzi tyrosyl tRNA synthetase (TcYRS) _High Tyrosine SOP; format: functional; details: 30 µM; note: in the data most compounds retested in dose-response had high values
T4 sequence (whole entry): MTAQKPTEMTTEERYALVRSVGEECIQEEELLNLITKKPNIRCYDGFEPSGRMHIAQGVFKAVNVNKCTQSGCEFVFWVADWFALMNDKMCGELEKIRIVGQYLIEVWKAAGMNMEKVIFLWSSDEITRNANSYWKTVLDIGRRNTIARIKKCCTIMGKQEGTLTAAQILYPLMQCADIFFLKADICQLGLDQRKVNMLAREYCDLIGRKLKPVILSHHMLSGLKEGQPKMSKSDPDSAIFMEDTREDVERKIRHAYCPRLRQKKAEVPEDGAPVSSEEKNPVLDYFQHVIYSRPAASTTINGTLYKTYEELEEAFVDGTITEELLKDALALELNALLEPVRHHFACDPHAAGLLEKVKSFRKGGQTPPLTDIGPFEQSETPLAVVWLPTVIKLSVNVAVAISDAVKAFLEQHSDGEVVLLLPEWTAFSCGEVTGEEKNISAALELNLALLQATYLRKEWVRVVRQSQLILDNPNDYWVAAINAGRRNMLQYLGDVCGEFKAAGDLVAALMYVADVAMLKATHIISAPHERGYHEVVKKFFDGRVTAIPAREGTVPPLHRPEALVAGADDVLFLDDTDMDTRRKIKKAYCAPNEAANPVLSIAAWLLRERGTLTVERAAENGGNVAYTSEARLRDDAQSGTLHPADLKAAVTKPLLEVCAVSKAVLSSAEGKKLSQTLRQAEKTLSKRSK

[8] = target: T4, Tyrosyl-tRNA synthetase, putative (Trypanosoma cruzi (strain CL Brener)); test: Trypanosoma cruzi tyrosyl tRNA synthetase (TcYRS) SOP; format: functional; details: 30 µM
[9] = target: Chromo domain-containing protein 1 (Saccharomyces cerevisiae (strain ATCC 204508 / S288c) (Baker's yeast)) (UniProt P32657); test: ScCHD-1 Enzyme Inhibition Assay; format: functional; details: 30 µM; note: in the data most compounds retested in dose-response had high values
Sequence of Chromo domain-containing protein 1 (Saccharomyces cerevisiae (strain ATCC 204508 / S288c) (Baker's yeast)) (P32657 whole entry, the tested form may be a part): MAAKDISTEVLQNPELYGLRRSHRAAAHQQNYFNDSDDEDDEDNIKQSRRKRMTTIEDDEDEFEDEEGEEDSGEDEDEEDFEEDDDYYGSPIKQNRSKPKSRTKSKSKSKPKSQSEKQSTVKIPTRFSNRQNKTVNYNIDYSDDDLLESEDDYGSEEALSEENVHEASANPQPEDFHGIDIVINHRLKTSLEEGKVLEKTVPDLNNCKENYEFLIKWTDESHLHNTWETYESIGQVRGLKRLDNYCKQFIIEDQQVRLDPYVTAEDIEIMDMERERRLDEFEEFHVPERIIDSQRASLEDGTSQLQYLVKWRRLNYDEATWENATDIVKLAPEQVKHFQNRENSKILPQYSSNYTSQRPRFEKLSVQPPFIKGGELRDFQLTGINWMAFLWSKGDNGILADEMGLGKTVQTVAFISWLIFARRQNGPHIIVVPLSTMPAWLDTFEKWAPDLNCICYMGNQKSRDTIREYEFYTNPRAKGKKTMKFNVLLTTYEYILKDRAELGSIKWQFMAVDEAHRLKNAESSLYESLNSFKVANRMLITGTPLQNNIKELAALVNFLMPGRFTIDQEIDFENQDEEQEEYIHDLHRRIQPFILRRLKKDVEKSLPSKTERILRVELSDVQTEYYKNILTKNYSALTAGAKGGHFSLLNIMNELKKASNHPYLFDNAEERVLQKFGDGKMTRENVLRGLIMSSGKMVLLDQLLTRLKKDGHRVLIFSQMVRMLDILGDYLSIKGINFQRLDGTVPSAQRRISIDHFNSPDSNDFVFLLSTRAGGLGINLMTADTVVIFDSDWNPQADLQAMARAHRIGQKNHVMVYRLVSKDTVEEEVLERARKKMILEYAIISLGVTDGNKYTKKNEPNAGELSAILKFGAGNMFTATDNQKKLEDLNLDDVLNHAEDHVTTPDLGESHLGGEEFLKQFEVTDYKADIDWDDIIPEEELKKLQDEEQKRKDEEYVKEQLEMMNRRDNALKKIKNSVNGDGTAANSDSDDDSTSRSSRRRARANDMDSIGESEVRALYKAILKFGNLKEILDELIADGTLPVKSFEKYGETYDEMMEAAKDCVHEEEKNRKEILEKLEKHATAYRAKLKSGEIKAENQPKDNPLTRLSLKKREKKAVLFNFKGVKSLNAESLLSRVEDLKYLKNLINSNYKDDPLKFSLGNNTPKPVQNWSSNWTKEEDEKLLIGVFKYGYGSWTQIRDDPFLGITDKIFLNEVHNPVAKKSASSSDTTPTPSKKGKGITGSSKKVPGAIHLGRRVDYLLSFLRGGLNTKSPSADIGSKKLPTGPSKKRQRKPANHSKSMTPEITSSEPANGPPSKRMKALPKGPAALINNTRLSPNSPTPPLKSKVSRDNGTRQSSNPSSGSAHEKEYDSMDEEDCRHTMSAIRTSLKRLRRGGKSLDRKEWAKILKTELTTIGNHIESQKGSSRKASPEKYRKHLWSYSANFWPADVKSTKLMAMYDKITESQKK

Sequence of Protein translocase subunit SecA (Escherichia coli (strain K12)) (P10408 whole entry): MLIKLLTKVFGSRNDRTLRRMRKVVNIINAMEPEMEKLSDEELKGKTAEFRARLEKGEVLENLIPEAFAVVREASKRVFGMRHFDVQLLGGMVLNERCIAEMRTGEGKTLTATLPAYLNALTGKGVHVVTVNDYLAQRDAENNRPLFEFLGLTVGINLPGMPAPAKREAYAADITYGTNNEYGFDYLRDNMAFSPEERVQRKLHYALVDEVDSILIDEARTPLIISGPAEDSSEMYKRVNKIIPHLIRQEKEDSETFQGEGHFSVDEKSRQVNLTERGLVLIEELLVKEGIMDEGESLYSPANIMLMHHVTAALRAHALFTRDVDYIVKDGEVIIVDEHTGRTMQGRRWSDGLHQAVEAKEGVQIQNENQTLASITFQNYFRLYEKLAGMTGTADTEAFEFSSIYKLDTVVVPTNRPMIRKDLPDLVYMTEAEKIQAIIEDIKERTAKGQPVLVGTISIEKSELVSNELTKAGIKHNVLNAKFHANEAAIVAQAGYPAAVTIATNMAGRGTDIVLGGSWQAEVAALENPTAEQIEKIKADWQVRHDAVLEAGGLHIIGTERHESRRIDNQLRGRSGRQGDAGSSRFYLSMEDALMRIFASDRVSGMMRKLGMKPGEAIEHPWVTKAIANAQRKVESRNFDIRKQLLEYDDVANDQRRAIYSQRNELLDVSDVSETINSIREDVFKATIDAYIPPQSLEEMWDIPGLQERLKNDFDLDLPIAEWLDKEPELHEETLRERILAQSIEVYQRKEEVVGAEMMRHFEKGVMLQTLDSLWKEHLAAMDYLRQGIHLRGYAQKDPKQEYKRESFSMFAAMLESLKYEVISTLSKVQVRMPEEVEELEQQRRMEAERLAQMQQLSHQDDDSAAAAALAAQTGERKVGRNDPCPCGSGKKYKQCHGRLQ

| Structure (SMILES) | Percent Effect [1] [%] | Percent Effect [2] [%] | Percent Effect [3] [%] | Percent Effect [4] [%] | Percent Effect (Trypanosoma cruzi) [%] | Percent Effect [5] [%] | Percent Effect [6] [%] | Percent Effect (Homo sapiens) [%] | Percent Effect [7] [%] | Percent Effect [8] [%] | Percent Effect [9] [%] |
| --- | --- | --- | --- | --- | --- | --- | --- | --- | --- | --- | --- |
| O=C(Nc1ccnc(OC2CCOC2)c1)C1CCC1 (stereo not given) | -2.23 | -4.17 | -0.181 | 4.31 | -6.32 | 1.32 | 13.3 | 5.01 | -2.1 | -5.13 | 6.48 |
| Cc1cc(C)n(CC2CCCN2C(=O)Cc2c(C)noc2C)n1 (stereo not given) | -7.56 | 8.11 | -14.7 | 23.5 | 2.92 | -9.62 | 9.37 | 15.8 | 4.43 | 13.6 | -11.4 |
| Fc1ccc(CN2CCCN(Cc3cscn3)CC2)cc1 | -1.59 | 18.2 | -0.0725 | -10.1 | -1.27 | 1.05 | 9.46 | 30.6 | 8.57 | 25.9 | -21.9 |
| N#Cc1cccc(NC(=O)N[C@H](CO)c2ccccc2)c1 | -2.38 | 5.41 | 5.16 | 5.37 | -1.35 | 3.33 | 11.6 | 5.19 | 1.59 | 12.2 | -2.38 |
| CC(=O)N1CC(=O)N(c2cnn(C)c2)CC12CCN(Cc1ccoc1)C2 (stereo not given) | -1.18 | 5.41 | 1.2 | -0.95 | 1.95 | 1.25 | -1.61 | 5.16 | 2.97 | 11 | -1.77 |
| CNC(=O)C(NC(=O)c1nccn2ccnc12)c1ccc(F)c(F)c1 (stereo not given) | -5.39 | 13.5 | -2.95 | 5.66 | 5.27 | 16.2 | 19 | -10.6 | 5.94 | 15.8 | 23.6 |
| CCc1cc(N[C@H]2CC[C@H](O)CC2)n2nc(C)c(C)c2n1 | -3.74 | 1.39 | 0.211 | -3.49 | -2.82 | -0.442 | 5.09 | -20.9 | -9.47 | 10.3 | -3.52 |
| O=C(Cn1c(=O)n(Cc2ccco2)c2ncccc21)Nc1ccccn1 | -8.13 | 1.35 | 4.77 | 2.6 | -6.13 | -4.41 | 9.2 | 3.38 | 5.38 | 1.3 | -0.416 |
| O=C(c1ccc[nH]1)N1C[C@H]2CN(Cc3cccc(F)c3)C(=O)[C@H]2C1 | -2.55 | 13.5 | 9.65 | -6.44 | -2.05 | 6.05 | 20.3 | 13 | 0 | 7.69 | -2.96 |
| CN(C)CCN1CCOCC2(C1)CN(Cc1ccsc1)CCO2 (stereo not given) | -4.22 | 5.33 | 14.3 | 0.643 | -2.56 | 4.89 | 4.67 | -0.367 | 4.25 | 8.97 | -3.51 |
